From PubChem BioAssay AID1851 (National Center for Advancing Translational Sciences (NCATS), 2009) come the findings set out here.

Values joined by “and” are separate entries in the source; they are usually repeats but may differ in a detail not shown here. Equal values may be shown once. The whole screen tested about 16,000 compounds, of which about 4,000 (25%) were called active. About 26% were inconclusive and are not listed. Calls follow the shape of the dose curve; as a rule, active = well fitted curve in the direction sought with a large enough effect; inconclusive = small, poorly fitted or top-dose-only effect, or effect the other way; inactive = no such curve, though single readings can be large or run the other way. Not all results are given here. A structure can be active in one record and inactive in another.
% is scaled to controls: 0 for no effect and ±100 for the full control effect.

Chain of Cytochrome P450 2C9 (Homo sapiens) (P11712 whole entry, looked up): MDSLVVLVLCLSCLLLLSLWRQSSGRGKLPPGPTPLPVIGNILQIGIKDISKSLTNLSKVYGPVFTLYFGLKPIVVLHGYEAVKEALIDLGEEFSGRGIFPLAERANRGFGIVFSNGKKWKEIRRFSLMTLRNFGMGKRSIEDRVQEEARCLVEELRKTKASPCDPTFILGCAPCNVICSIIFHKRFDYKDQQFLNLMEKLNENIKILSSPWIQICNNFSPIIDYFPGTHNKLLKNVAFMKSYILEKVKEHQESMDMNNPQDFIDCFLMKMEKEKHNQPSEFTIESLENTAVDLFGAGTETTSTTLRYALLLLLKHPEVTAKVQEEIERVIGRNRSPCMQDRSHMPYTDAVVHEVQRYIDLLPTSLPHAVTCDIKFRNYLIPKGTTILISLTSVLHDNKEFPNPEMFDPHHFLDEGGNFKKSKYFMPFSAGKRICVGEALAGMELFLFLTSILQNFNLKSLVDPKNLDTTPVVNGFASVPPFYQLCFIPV

This assay concerns the target Cytochrome P450 2C9 (Homo sapiens) (UniProt P11712). The experiment in a line: Cytochrome panel assay with activity outcomes. To be noted: recombinant CYP, pro-luciferin dealkylation, luminescence, p450-cyp2c9; series mostly up to 57.1 µM. The procedure: The P450 gene superfamily is involved in the metabolism and clearance of xenobiotics. This assay used various human CYP P450 isozymes to measure the dealkylation of various pro-luciferin substrates to luciferin. The luciferin is then measured by luminescence after the addition of a luciferase detection reagent. Pro-luciferin substrate concentration in the assay was equal to its KM for its CYP P450 isozyme. Inhibitors and some substrates limit the production of luciferin, and decrease measured luminescence.
NCGC Assay Protocol Summary:
1, Reagent, 2 uL, Isozyme and Pro-Luciferin
2, Library compounds, 23 nl, 40 uM to 0.24 nM dilution series
3, Controls, 23 nl, Isozyme specific inhibitor
4, Reagent, 2 uL, NADPH regeneration solution
5, Incubation time, 60 min, Isozyme specific temperature
6, Reagent, 4ul, Detection reagent
7, Incubation time, 20 min, Isozyme specific temperature
8, Detection, 1 sec, ViewLux luminescent read
The luciferase-based P450-GloTM Screening Systems were obtained from Promega (Madison, WI) for CYP 1A2 (V9770), CYP 2C9 (V9790), CYP2 C19 (V9880), CYP 2D6 (V9890), and CYP 3A4 Luciferin-PPXE (V9910) and were adapted for 1,536-well microplates and an automated protocol. The control compounds furafylline for 1A2 (F124), sulfaphenazole for CYP 2C9 (S0758), ketoconazole for CYP 2C19 (K1003), quinidine for 2D6 (Q3625), and ketoconazole for 3A4 (K1003) were purchased from Sigma Aldrich (St. Louis, MO). Recombinant P450 enzymes were obtained from baculovirus constructs expressed in insect cells (BD/Gentest).
Medium-binding white solid Kalypsys plates used. Mixtures kept on ice. 1A2: 10 nM 1A2, 100 uM Luc-ME, 100 mM KPO4; 2C9: 10 nM 2C9, 100 uM Luc-H, 25 mM KPO4; 2C19: 5 nM 2C19, 10 uM Luc-H EGE, 50 mM KPO4; 2D6: 5 nM 2D6, 30 uM Luc-ME EGE, 100 mM KPO4; 3A4: 10 nM, 25 uM Luc-PPXE. All amounts are reflected in their final concentration, working concentration is 2x.
NADPH regeneration solution: 1.3 mM NADP+, 3.3 mM glucose-6-phosphate, 3.3 mM MgCl2, 0.4 U/mL glucose-6-phosphate dehydrogenase for all isozymes, 200 mM KPO4 for 3A4. Mixture prepared at RT but kept on ice during automated run.
RT incubation in auxilliary plate hotel for 1A2, 2D6, and 3A4; 37C for 2C9 and 2C19.
Keywords: P450, CYP1A2, CYP2C19, CYP2C9, CYP2D6, CYP3A4, Luciferase, MLSMR, MLSCN, NIH Roadmap, qHTS, NCGC
For the compound `Cc1cc(-c2c(C)[nH]n(-c3ccccc3)c2=O)n(-c2ccccc2)n1`, the concentration at half-maximal activity (AC50) (in general, the concentration at which the activity in the assay is half-maximal) is 1.58 µM (active). Same read-out and setting: the same measure for `CCCNc1[nH]c(=O)n(C)c(=O)c1N=O`: “inactive”.

On to `C[C@@H]1C(=O)N(C)C(=O)c2nc[nH]c21`, for which the AC50 entry is “inactive”.

`CCn1nc(C(=O)Nc2ccccc2C)c(Cl)c1Cl`: the AC50 result was “inactive”. As for `O=C(NCCCn1ccnc1)c1ccc(Br)c(S(=O)(=O)N2CCOCC2)c1`, the half-maximal activity concentration (AC50) was 0.708 µM (active). On the same count and under the same terms, the same measure for `CCCC(=O)Nc1cc(-c2cn3cccnc3n2)ccc1OC`: “inactive”; for `COc1ccc2nc3c(c([Si](C)(C)C(C)(C)C)c2c1)Cn1c-3cccc1=O`: 12.6 µM (active). Same read-out and setting: under `C[C@@H]1C[C@@H]2[C@H]3CCC4=CC(=O)C=C[C@]4(C)[C@]3(Cl)[C@@H](O)C[C@@]2(C)[C@@]1(O)C(=O)CO` stands “inactive”; under `CCCN[C@@H](C)C(=O)Nc1c(C)csc1C(=O)OC`, “inactive”; under `CCC(C)C1NC(=S)N(C2CCCCC2)C1=O` (centres undefined), 3.55 µM (active).

`CCn1c(SCC(=O)Nc2ccc3c(c2)OCCO3)nc2c(c1=O)SC(C)C2` (centres undefined): the AC50 was 2 µM (active).

Take `c1ccc(CNc2ncncc2-c2cccnc2)cc1`: the activity, negative = inhibition is -3.05% [at 2.29 µM] (inactive). Still for that read-out and setting: under `C#CCCCO/N=C1/C[C@@H](O)[C@@H](O)[C@@H]2[C@@H]3C(=O)N([C@@H](C)c4ccccc4)C(=O)[C@H]3CC[C@@H]12` stands -23.8% [at 11.4 µM] (inactive). Take `Cc1ccc(S(=O)(=O)NCc2ccccc2)cc1`: the AC50 result was “inactive”. For the compound `O=C(/C=C/Nc1ccccc1)c1ccc(Oc2ncccn2)cc1`, the AC50 result was “inactive”. Same read-out and setting: under `O=C(O)CSCNC(=O)CC12CC3CC(CC(C3)C1)C2` stands “inactive”. On to `CC[C@@]1(O)C(=O)COc2c1cc1n(c2=O)Cc2c-1nc1cccc(C(C)C)c1c2[Si](C)(C)C`, for which the AC50 entry is “inactive”. On the same count and under the same terms, the same measure for `O=C(O)c1[nH]c2c([N+](=O)[O-])cc([N+](=O)[O-])cc2c1C(=O)O`: 3.16 µM (active). On to `CCC(=O)c1ccc(OCC(O)CN(CCc2ccccc2)Cc2ccccc2)cc1` (centres undefined), for which the half-maximal activity concentration (AC50) is 3.16 µM (active). The same measure, in the same setting: under `CC1CCN(CCc2nc3cc(NC(=O)NC4CCCCC4)ccc3n2C)CC1` stands “inactive”; under `COCC(=O)N1CCC2(CCCN(c3cccc(-c4ccccc4)c3)C2)CC1`, 25.1 µM (active).

As to `C[C@H](c1ccccc1)N1C(=O)[C@H]2[C@@H]3[C@H](O)[C@H](O)CC(=O)[C@H]3CC[C@H]2C1=O`, the activity, negative = inhibition is 20% [at 11.4 µM] (inactive). Consider `O=C(O)c1cc(C(=O)O)nc(C(=O)O)c1`, for which the activity, negative = inhibition was 13.5% [at 11.4 µM] (inactive). The same measure, in the same setting: the same measure for `CN(C)c1ccc(-c2cncnc2NCc2cccs2)cc1`: -23.6% [at 2.29 µM] (inactive).

As for `Cc1ccc(CNCC(O)(c2ccc(F)cc2)c2ccc(F)cc2)cc1`, the concentration at half-maximal activity (AC50) was 25.1 µM (active). In the case of `COc1ccccc1NC(=O)CCc1c(C)[nH]c(=O)c(C#N)c1C`, the AC50 result is “inactive”. Regarding `O=C(SCc1cccc2ccccc12)c1ccc(Cl)cc1`, the activity, negative = inhibition was -1.66% [at 11.4 µM] (inactive).

With `CC(=O)Nc1ccc(NC(=O)C2CCN(S(=O)(=O)c3cccc4nonc34)CC2)cc1`, the AC50 entry is “inactive”. The same measure, in the same setting: under `COC(=O)[C@@]1(Cc2ccc(F)cc2)[C@H]2c3cc(C(=O)N4CCCC4)n(Cc4ccc(Cl)c(C(F)(F)F)c4)c3C[C@H]2CN1C(=O)c1ccccc1` stands 12.6 µM (active); under `COC(Cc1nnc(SC)n1-c1ccc(Cl)cc1)OC`, “inactive”; under `COc1ccc2c(c1)OC1=C(C(=O)CCC1)C2C1=C(O)CCCC1=O` (centres undefined), 22.4 µM (active). Same read-out and setting: under `COc1ccc(/C=N/NC(=O)CCCOc2ccc(Cl)cc2Cl)cc1[N+](=O)[O-]` stands 2.24 µM (active); under `O=C(Cn1c(=O)n(Cc2ccco2)c(=O)c2c3c(sc21)CCCCC3)c1ccccc1`, 2.51 µM (active). For `Cc1nc2cnc(Oc3cccc(Cl)c3)nc2n(C2CC2)c1=O`, the concentration at half-maximal activity (AC50) is 12.6 µM (active). The same measure, in the same setting: the same measure for `COc1ccc(CN2C(=O)CN(C3CCCCCC3)C(=O)C2c2ccc(OC)c(OC)c2)cc1` (centres undefined): 11.2 µM (active). As for `COc1cccc2c1C(=O)c1c(O)c3c(c(O)c1C2=O)C[C@@](O)(C(=O)CO)C[C@H]3O[C@H]1C[C@@H](N)[C@H](O)[C@@H](C)O1.[W]`, the activity, negative = inhibition was 3.88% [at 11.4 µM] (inactive). As to `COc1ccc(C(=O)Nc2cccc(OC(=O)c3ccc(C)c(C)c3)c2)cc1`, the half-maximal activity concentration (AC50) was 3.55 µM (active). For the compound `C[C@@H](c1ccccc1)N1C(=O)[C@H]2[C@H]3[C@H](O)[C@H](O)C/C(=N/OC[C@@H](O)COCc4ccco4)[C@@H]3CC[C@@H]2C1=O`, the activity, negative = inhibition was 2.8% [at 11.4 µM] (inactive). Still for that read-out and setting: under `Cc1ccc2c(c1)N[C@H](c1ccc(C(=O)O)cc1)c1cccn1-2` stands -25.1% [at 11.4 µM] (inactive).

In the case of `CS(=O)(=O)c1ccc(-c2cc(Br)sc2-c2ccc(F)cc2)cc1`, the AC50 was 0.794 µM (active). On the same count and under the same terms, the same measure for `COc1ccc(C[C@@H]2c3cc(OC)c(OC)cc3CC[N@+]2(C)CCC(=O)OCCCCCOC(=O)CC[N@@+]2(C)CCc3cc(OC)c(OC)cc3[C@H]2Cc2ccc(OC)c(OC)c2)cc1OC`: “inactive”; for `COc1cccc(Nc2ncc3nc(CCc4ccccc4)c(=O)n(C4CC4)c3n2)c1`: “inactive”.

For the compound `O=C(COC(=O)c1cccc(S(=O)(=O)N2CCOCC2)c1)Nc1nc(-c2ccccc2Cl)cs1`, the AC50 was 4.47 µM (active). Turning to `Cc1cc(=O)n2c3ccccc3n(CC(O)CN3CCCCC3)c2c1C#N` (centres undefined), the AC50 result was “inactive”. With `O=C(Nc1ccc(-c2csc(-c3ccccc3)n2)cc1)c1ccccc1Cl`, the AC50 entry was “inactive”. `CS(=O)(=O)N1CCC2(CCN(C(=O)Nc3cccc(F)c3)CC2)CC1`: the AC50 result is “inactive”. On to `CC(C)[C@@H](OCc1ccccc1)[C@H](C)/C=N\O[C@@H](C)c1cn([C@H](CO)Cc2ccccc2)nn1`, for which the activity, negative = inhibition is -21.6% [at 11.4 µM] (inactive) and -25.5% [at 11.4 µM] (inactive).

With `COCC(=O)N(C)c1nnc(-c2ccc([N+](=O)[O-])cc2)s1`, the AC50 entry is “inactive”. `COc1ccc(Cn2nnnc2C(c2ccccc2Cl)N2CCC(C(N)=O)CC2)cc1` (centres undefined): the AC50 was 15.8 µM (active). Consider `COc1cccc([C@@H]2Oc3ccc(Br)cc3C(=O)[C@H]2O)c1`, for which the AC50 is 2.51 µM (active).

Consider `C[C@@]12C[C@H](O)[C@@H]3[C@H](CCC4=CC(=O)CC[C@]43C)[C@H]1CC[C@@H]2c1csc(N)n1`, for which the activity, negative = inhibition was 0.854% [at 11.4 µM] (inactive). As to `CC(C)N(CCC(=O)c1ccc2ccccc2c1)Cc1ccccc1`, the AC50 is 12.6 µM (active) and inactive.

Turning to `CCC(CC)C(=O)Nc1ccc(C)c(O)c1`, the half-maximal activity concentration (AC50) was 3.16 µM (active). The same measure, in the same setting: the same measure for `C[n+]1cn(CC(O)COCc2ccccc2)c2ccccc21` (centres undefined): “inactive”. As for `CN(CCCNC(=O)c1ccc(/C=N/O)nc1)CCCN(C)Cc1ccccc1`, the AC50 result is “inactive”.

As to `O=C(O)c1cc(-c2ccc3cc4c(cc3c2)OCO4)nc2ccccc12`, the activity, negative = inhibition was -17.1% [at 11.4 µM] (inactive).

In the case of `COc1ccc(CCNC(=O)C2CCN(S(=O)(=O)c3cccc4nsnc34)CC2)cc1OC`, the AC50 result is “inactive”. On the same count and under the same terms, the same measure for `CN1c2ccccc2Oc2c(c(=O)n(C)c(=O)n2C)C1c1cccc([N+](=O)[O-])c1` (centres undefined): 4.47 µM (active); for `O=Nc1c(O)n(Cc2cccc(Cl)c2)c2ccccc12`: 2.51 µM (active).
